Screening data deposited in PubChem by several laboratories.
Anthrax LF inh2: inhibitors of Bacillus anthracis lethal factor protease; P15917; multiplex microsphere protease cleavage assay, LF; inhibition, % at 10 µM; 360,000 compounds, 0.12% hits; also: plate controls were buffer without enzyme for full effect and enzyme alone for no effect
Bead autofluor: counter-screen for toxin protease inhibitors: compound fluorescence | compound autofluorescence counterscreen, microsphere flow cytometry; stronger effect = higher value | AID 624483 | fluorescence intensity (test concentration not listed) | 360,000 compounds, 3.1% hits; in the data active = fluorescence intensity above about 16000; inconclusive = no clear call, values can overlap the other calls
BoNT-F LC inh: blocks Botulinum neurotoxin F light chain protease. inhibition, % at 10 µM. Multiplex microsphere protease cleavage assay, flow cytometry. 360,000 compounds, 0.22% hits; in the data active = inhibition above about 35%, passing the limit was not always enough; inconclusive = no clear call, values can overlap the other calls; also: plate controls were buffer without enzyme for full effect and enzyme alone for no effect
BoNT A protease: inhibitors of Botulinum neurotoxin A light chain protease; 360,000 compounds, 0.17% hits; AID 588499; multiplex microsphere protease substrate cleavage, flow cytometry; inhibition, % at 10 µM; also: plate controls were buffer without enzyme for full effect and enzyme alone for no effect
SSB-PriA inh: blocks PriA binding to SSB C-terminal tail. 430,000 compounds, 0.6% hits. inhibition, % at 33 µM. AlphaScreen SSBct-PriA binding, biotinylated peptide. AID 1272365; in the data active = inhibition mostly above about 37%, no sharp cut-off; inactive = mostly below about 20%;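 also: plate controls were negative control peptide for no effect and reference peptide for full effect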
* hit, by the source's call; u = inconclusive; x = no result given. An excerpt weighted towards active compounds, which were near 3.1% of everything screened. Rule as the data show it, unless noted: active = inhibition above about 30%; inconclusive = no clear call, values can overlap the other calls; inactive = below that.

SMILES	Anthrax LF inh2	Bead autofluor	BoNT-F LC inh	BoNT A protease	SSB-PriA inh
Cc1ccc(NC(=O)CSc2nnc(-c3cnccn3)n2Cc2ccco2)cc1	-5	17381*	-6	-3	5
COC(=O)C1=C(NC(=O)c2ccccc2[N+](=O)[O-])CCS1	-2	4270	-2	0	-21
O=C(Cn1cc(S(=O)(=O)Cc2ccccc2Cl)c2ccccc21)N1CCc2ccccc2C1	x	x	x	x	25
COC(=O)c1cc(NC(=O)c2ccccc2)c(=O)oc1/C=C/Nc1ccc(Oc2ccccc2)cc1	17	97551*	54*	43*	4
CCCN1CCCc2cc(CCNC(=O)c3ccccc3F)ccc21	x	x	x	x	68*
COc1cccc(OCCCn2cc(/C=C3/C(=N)N4C=C(C)SC4=NC3=O)c3ccccc32)c1	5	24218*	-45	50*	-1
COc1ccccc1OC(C)C(=O)O (stereo not given)	0	20529*	1	1	-21
O=C(Nc1ccccc1C(F)(F)F)N1CCC(CSc2ccccn2)CC1	x	x	x	x	-4
O=C(c1c[nH]c2ccccc12)N1CC(c2nc(-c3cnccn3)no2)C1	x	x	x	x	-6
Cc1cc2cc(CNS(=O)(=O)c3ccc(Br)cc3)ccc2n1C	x	x	x	x	36*
CCCOc1cc(S(=O)(=O)NCC2CCCO2)ccc1Cl (stereo not given)	x	x	x	x	-11
Cc1cccc(Oc2coc3cc(OC(=O)c4cc5ccccc5oc4=O)ccc3c2=O)c1	-1	20697*	-1	u	-15
Cc1cc(C(=O)CSc2n[nH]c(N)n2)c(C)n1-c1ccccc1	-1	16214*	3	1	14
O=C(Nc1cccc(Cl)c1)N1CCn2cccc2[C@H]1c1ccccc1F	x	x	x	x	13
CCOC(=O)Cc1csc(NC(=O)COc2ccccc2)n1	-2	22960*	-3	-2	-2
COc1ccc(N2CCN(c3oc(-c4ccco4)nc3C#N)CC2)cc1	-6	20889*	6	u	15
CCOC(=O)c1nn(-c2ccc(C)cc2)c(=O)c2c(NC(=O)C3c4ccccc4Oc4ccccc43)scc12	x	x	x	x	-10
Cc1ccc2nc(-c3ccccc3)c(=O)n(C)c2c1	x	x	x	x	1
O=C1CC(c2ccccc2)n2ncnc2N1 (stereo not given)	-1	21144*	-3	u	-12
COc1ccc2nc(-c3ccc(Cl)c(NC(=O)c4ccc(F)c(F)c4)c3)cn2n1	x	x	x	x	-5
CN(C(=O)COC(=O)C1CCN(S(=O)(=O)c2cccs2)CC1)C1CCS(=O)(=O)C1 (stereo not given)	-3	20892*	6	u	-22
O=C(Nc1ccccc1Cl)c1cnccn1	-3	11658	-5	0	-11
NC(=NCc1ccc2c(c1)OCO2)NC(=O)c1ccccc1	-8	4326	45*	6	-6
O=C(Oc1ccc(Br)cc1C(=S)N1CCCC1)c1ccccc1Cl	-4	3509	9	-1	-11
CC(=O)Nc1ccc2nc(NC(=O)c3cccc4ccccc34)sc2c1	x	x	x	x	4
SMILES	Anthrax LF inh2	Bead autofluor	BoNT-F LC inh	BoNT A protease	SSB-PriA inh
O=C1NC(c2ccccn2)Nc2sc3c(c21)CCC3 (stereo not given)	1	2803	-3	-1	81*
O=C(CN1C(=O)NC2(CCCC2)C1=O)Nc1nc(-c2ccc(F)cc2)cs1	5	10228	-7	-1	-1
Cc1ccc2nc(SCC(=O)Nc3cccnc3Cl)[nH]c2c1	-4	3834	2	0	-4
CCOC(=O)c1ccc(NC(=O)NC(C)C2CCCO2)cc1 (stereo not given)	-1	21999*	4	3	-22
Cc1cc(C)nc(SC(C)C(=O)Nc2ccc(S(N)(=O)=O)cc2)n1 (stereo not given)	1	21604*	2	u	-18
N#Cc1c(NC(=O)CSc2ncn[nH]2)sc2c1CCCC2	-3	3804	-8	1	-8
c1ccc(CN=C2NN=C(c3ccccc3)CS2)cc1	-3	3239	-4	0	15
O=C(CN1NC(=C2CC2)C=CC1=O)Nc1nc(-c2ccccn2)cs1	x	x	x	x	31
COc1cccc(NS(=O)(=O)c2c(C)cc(C)cc2C)c1	-1	20856*	-2	-1	-24
O=S(=O)(NCCc1csc(-n2cccn2)n1)C1CC1	x	x	x	x	-21
COc1ccc(S(=O)(=O)N(C(C)=O)c2ccc3oc(=O)sc3c2)cc1	1	20711*	1	-1	0
N#Cc1c(-c2ccccc2)c(-c2ccccc2)nn(CC(=O)NNC(=O)Nc2ccc(Cl)c(Cl)c2)c1=O	-1	3314	2	0	52*
CCC(C)NC(=O)c1c(N)n(CCCOC)c2nc3ccccc3nc12 (stereo not given)	-12	17608*	6	8	-14
O=[N+]([O-])c1cccc(-c2cc3cccc[n+]3cc2-c2cccc([N+](=O)[O-])c2)c1	2	2443	-6	-1	-8
Cc1cccc(S(=O)(=O)N2CN(Cc3ccco3)c3nc4ccccc4nc32)c1	-2	3747	-4	0	96*
O=C(NCc1cccnc1-c1ccsc1)c1ccc(C(F)(F)F)nc1	x	x	x	x	-14
CCN(CC)CCCN=C(C)c1c(O)n(-c2ccccc2)c(=O)[nH]c1=O	-2	22362*	0	u	-14
CC(=O)NCCn1c(SCC(=O)NCCC2=CCCCC2)nc2ccccc2c1=O	-3	24653*	-9	-5	-8
O=C(COc1ccccc1[N+](=O)[O-])NN=Cc1cccs1	x	x	x	x	-14
O=C(Cc1csc2nc(-c3ccc(F)cc3)cn12)Nc1ccc(F)c(Cl)c1	x	x	x	x	-16
CSc1ccccc1-c1nnc(NC(=O)CS(=O)(=O)c2ccc(C)cc2)o1	x	x	x	x	-29
CC(=O)Nc1ccc(NC(=O)C(F)(F)F)cc1	-1	22771*	-1	u	-5
Cc1ccc(C(C(=O)NC2CCCC2)N(C(=O)c2csnn2)C2CCCC2)o1 (stereo not given)	2	21439*	4	u	-15
O=C(O)/C(=C\c1ccco1)NC(=O)c1cccc2ccccc12	-1	20299*	10	8	0
Cc1cc(=O)[nH]c(SCn2nnc3ccccc3c2=O)n1	-2	10325	-4	0	-1
SMILES	Anthrax LF inh2	Bead autofluor	BoNT-F LC inh	BoNT A protease	SSB-PriA inh
CC(C)C(=O)Nc1ccc(SCC(=O)N2CCCCCC2)nn1	x	x	x	x	-9
Cc1ccc(C(CNC(=O)C(=O)NCc2ccccc2Cl)N2CCOCC2)cc1 (stereo not given)	x	x	x	x	13
CC1CN=C(N(Cc2ccccc2)C(=O)Nc2ccccc2)S1 (stereo not given)	16	u	-8	0	-2
COc1ccc(CCCc2nnc(SCC(=O)Nc3cccc(C)c3)o2)cc1	-1	8263	-6	0	-8
CCOC(=O)c1cnn(-c2cccc(C(=O)O)c2)c1N	x	x	x	x	-6
Cc1ccc(N(C(=O)Cn2nnc(-c3ccc(C)o3)n2)C(C(=O)NC2CCCC2)c2ccco2)cc1 (stereo not given)	-4	10983	-3	0	-5
COCCOC(=O)C1=C(C)N=C2SCCC(=O)N2C1c1cccc(Br)c1 (stereo not given)	1	17065*	-6	-3	-12
COc1cc(OC)c(NC(=O)CSc2ncc(S(=O)(=O)c3ccc(C(C)(C)C)cc3)c(=O)[nH]2)cc1Cl	x	x	x	x	-7
O=[N+]([O-])c1ccc(Cl)c(/C=N/N2CCN(Cc3ccccc3)CC2)c1	-9	21691*	1	1	x
Cc1cc2cc(CNC(=S)Nc3ccccc3)ccc2n1C	x	x	x	x	66
Cc1ccc2c(C)c(C(=O)N3CCN(c4ncccn4)CC3)oc2c1C	0	4381	-1	-1	85*
